Experimental findings from PubChem BioAssay are described below.

Assay [1] has as its system Wnt5a (protein binding on small-molecule microarray). Kind of assay: small molecules binding Wnt5a protein – biophysical, small-molecule microarray, 635/667 nm fluorescence, primary screen (AID 1142).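 Further: fluorescence read at 667 nm with signal to noise per printed feature.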 To be noted: 635 nm fluorescence, higher = more signal.
Assay [2] is described as follows: ATP-based viability of Huh7 replicon cells – cell-based, CellTiter-Glo luminescence, basal, 48 h, cytotoxicity control for HCV replication inhibitor project, primary screen (AID 1143).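 Further: Huh7 hepatoma cells carrying a hepatitis C replication reporter with no stimulus; test concentration not given here.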 To be noted: higher = more signal, called active from +8 up or from −8 down. Background: A replicon is a self-replicating genome or part of one, used to study replication in cells.
A short description of assay [3]: Pseudomonas biofilm growth suppression – PAO1 strain, BacTiter-Glo luminescence, LB-PBS, primary screen (AID 1144). To be noted: P. aeruginosa PAO1 biofilm, 12 h, higher = more signal.
Assay [4] can be described thus: basal CRE-LacZ reporter activity in PC12 – cell-based, unstimulated, primary screen (AID 1145). To be noted: no forskolin, luminescence, 4.5 h, higher = more signal, called active from +8 up or from −8 down.
The nature of assay [5]: forskolin-driven CRE-LacZ activity in PC12 – cell-based, CRE-LacZ reporter, forskolin-stimulated, primary screen (AID 1146).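 Further: PC12 cells with 6xCRE LacZ reporter stimulated by forskolin 10 µM; beta-galactosidase reporter signal reflecting CREB driven transcription.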 To be noted: luminescence, 4.5 h, higher = more signal, called active from +8 up or from −8 down.
The target of assay [6] is Streptavidin (Streptomyces avidinii) (UniProt P22629). Kind of assay: compounds binding control protein streptavidin – biophysical, small-molecule microarray, 635/667 nm fluorescence, artefact control for SMM compound annotation, primary screen (AID 1147).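 Further: signal reflects streptavidin binding to arrayed compounds as a control protein.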 To be noted: higher = more signal.
Streptavidin (Streptomyces avidinii), sequence (P22629 whole entry, looked up): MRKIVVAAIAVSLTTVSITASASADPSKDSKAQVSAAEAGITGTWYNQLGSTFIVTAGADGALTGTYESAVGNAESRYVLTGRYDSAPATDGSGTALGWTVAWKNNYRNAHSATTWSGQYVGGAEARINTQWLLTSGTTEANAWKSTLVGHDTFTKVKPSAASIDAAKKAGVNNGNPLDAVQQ
Assay [7] is described as follows: probe aInhba binding on compound microarray – biochemical, small-molecule microarray, 635/667 nm fluorescence, primary screen (AID 1148).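 Further: score merges 667nm spot fluorescence with signal-to-noise for antibody binding to printed compounds.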 To be noted: higher = more signal.
The target in assay [8] is Torsin-1A (Homo sapiens) (UniProt O14656). Briefly: TOR1A wild-type binding on microarray – cell lysate, small-molecule microarray, lysate, 635/667 nm, primary screen (AID 1149). To be noted: COS7 hTOR1A-WT lysate, 635 nm fluorescence, higher = more signal.
Torsin-1A (Homo sapiens), sequence (O14656 whole entry, looked up): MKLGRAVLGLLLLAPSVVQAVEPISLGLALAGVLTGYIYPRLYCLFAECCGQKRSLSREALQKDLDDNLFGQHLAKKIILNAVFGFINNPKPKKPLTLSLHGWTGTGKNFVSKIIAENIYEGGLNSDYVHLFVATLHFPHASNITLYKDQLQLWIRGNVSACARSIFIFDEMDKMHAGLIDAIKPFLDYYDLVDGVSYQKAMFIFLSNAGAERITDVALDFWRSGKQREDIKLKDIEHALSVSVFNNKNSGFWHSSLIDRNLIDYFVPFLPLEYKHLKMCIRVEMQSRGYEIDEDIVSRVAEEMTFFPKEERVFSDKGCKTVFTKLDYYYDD
The target is the same in assay [9]. Briefly: torsin A mutant lysate binding on microarrays – cell lysate, small-molecule microarray, COS7 lysate, 635/667 nm fluorescence, primary screen (AID 1150).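 Further: score pools 667 nm emission and signal to noise measuring lysate protein binding.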 To be noted: COS7 hTOR1A mutant lysate, 635 nm fluorescence, higher = more signal.
Assay [10] concerns Sonic hedgehog protein (Shh). Briefly: Sonic hedgehog microarray binding compounds – biochemical, small-molecule microarray, 635/667 nm fluorescence, primary screen (AID 1151).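 Further: Shh protein binding to compounds spotted on small-molecule microarray slides; score combines spot fluorescence intensity with signal-to-noise across triplicate slides.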 To be noted: 635 nm fluorescence, higher = more signal.

Each structure is given as a SMILES string. Calls of active or inactive are those of the source. Unless noted, how the calls were made is not given here.

As for `CCOC(=O)[C@H](Cc1ccccc1)NC(=O)CCC1CC(OC(=O)NCc2cccc3ccccc23)CC2(CCCC(COC(=O)NCCC(C)C)O2)O1` (stereo not given in full), the composite z-score is -0.0404 in assay [1]; 1.8 in assay [6]; -0.231 in assay [7]; 1.5 in the assay with Torsin-1A (Homo sapiens) [8]; -0.359 with Torsin-1A (Homo sapiens) [9]; -0.226 in [10]. Also, the z-score is 0.0896 (inactive) in [2], -0.863 (inactive) in [3], -0.525 (inactive) in assay [4] and 0.214 (inactive) in assay [5].

Consider `CC(C)=CCCC(C)=CCON=C1C[C@@H](O)[C@@H](O)[C@@H]2[C@@H]3C(=O)N(C(C)(C)C)C(=O)[C@@H]3CC[C@@H]12`, for which the composite z-score in assay [1] was -0.0529; in assay [6] it was -0.125; in assay [7], -0.293; with Torsin-1A (Homo sapiens) [8], 0.244; with Torsin-1A (Homo sapiens) [9], 0.764; in assay [10], 0.711. The z-score in assay [2] is -0.813 (inactive); in assay [3], -0.408 (inactive); in [4], 1.6 (inactive); in [5], 0.585 (inactive).

Take `O=C(NN=C1C[C@@H](O)[C@@H](O)[C@@H]2[C@@H]3C(=O)N(C[C@@H]4CCCO4)C(=O)[C@@H]3CC[C@@H]12)OCc1ccccc1`: the composite z-score is 0.0252 in assay [1]; -0.34 in assay [6]; -0.242 in [7]; 2.6 in the assay with Torsin-1A (Homo sapiens) [8]; 2.72 with Torsin-1A (Homo sapiens) [9]; 0.604 in [10]. Further, the z-score in [2] was -0.746 (inactive); in [3], 0.556 (inactive); in [4], 0.694 (inactive); in [5], 0.13 (inactive).

Turning to `CO[C@@H]1C=CCC(=O)N2CCC[C@H]2C(=O)OC[C@@H](C)C(=O)OC[C@H]1C`, the composite z-score in assay [1] is 0.172; in [6], -0.482; in assay [7], -0.0762; with Torsin-1A (Homo sapiens) [8] it was -0.0067; with Torsin-1A (Homo sapiens) [9], 0.652; in [10], 1.68. In addition, the z-score is -0.0949 (inactive) in assay [2], -1.23 (inactive) in [3], -0.0234 (inactive) in assay [4] and 0.2 (inactive) in assay [5].

For the compound `CO[C@H]1COC(=O)CCC[C@@H](C)[C@H](OC)COC(=O)[C@@H](C)NC(=O)CC=C[C@@H]1C`, the composite z-score was -0.183 in assay [1]; -0.429 in assay [6]; -0.152 in assay [7]; 2.63 with Torsin-1A (Homo sapiens) [8]; 1.5 in the assay with Torsin-1A (Homo sapiens) [9]; 2.1 in [10]. Moreover, the z-score in [2] was -2.74 (inactive); in assay [3] it was -0.231 (inactive); in [4] it was -0.58 (inactive); in assay [5], -0.041 (inactive).

Regarding `CCOC(=O)NN=C1C[C@@H](O)[C@@H](O)[C@@H]2[C@@H]3C(=O)N([C@@H](C)c4ccccc4)C(=O)[C@@H]3CC[C@@H]12`, the composite z-score in assay [1] was 0.229; in assay [6] it was -0.468; in assay [7] it was -0.0313; with Torsin-1A (Homo sapiens) [8], 2.58; with Torsin-1A (Homo sapiens) [9] it was 2.5; in assay [10], 1.37. The z-score is 0.261 (inactive) in [2], -0.353 (inactive) in assay [3], -0.475 (inactive) in [4] and -0.14 (inactive) in [5].

With `CCCCC#C[C@@H]1C=C[C@H](Oc2cc(OC)c(OC)c(OC)c2)[C@@H](COC(=O)OCC)O1`, the composite z-score was -0.282 in [1]; -0.523 in assay [6]; -0.173 in assay [7]; -0.0251 in the assay with Torsin-1A (Homo sapiens) [8]; -0.361 in the assay with Torsin-1A (Homo sapiens) [9]; 0.375 in [10]. Also, the z-score in [2] is -0.721 (inactive); in assay [3], -0.264 (inactive); in assay [4], 2 (inactive); in [5], -0.684 (inactive).

For the compound `CC(CCN1CCc2nc(-c3ccccc3)c(-c3ccccc3)cc2C1)=NOC[C@@H](O)[C@H]1O[C@@H]2OC(C)(C)O[C@@H]2[C@H]1O`, the composite z-score in [1] is 0.19; in assay [6], 0.687; in [7], -0.0589; with Torsin-1A (Homo sapiens) [8], 0.648; with Torsin-1A (Homo sapiens) [9] it was 0.587; in assay [10], 1.09. For the same compound, the z-score in assay [2] is -0.875 (inactive); in [3], 0.306 (inactive); in [4], 2.25 (inactive); in [5] it was -0.311 (inactive).

In the case of `O=C1C[C@@H](O)[C@@H](O)[C@@H]2[C@@H]3C(=O)N(Cc4ccccc4)C(=O)[C@@H]3CC[C@@H]12`, the composite z-score is 0.19 in assay [1]; 0.413 in assay [6]; 0.0391 in [7]; 0.498 with Torsin-1A (Homo sapiens) [8]; 0.35 in the assay with Torsin-1A (Homo sapiens) [9]; 0.772 in [10]. For the same compound, the z-score in assay [2] was 0.398 (inactive); in assay [3], -0.593 (inactive); in [4], 1.06 (inactive); in [5], 0.113 (inactive).

Regarding `CC(C)=CCCC(C)=CCON=C1C[C@@H](O)[C@@H](O)[C@@H]2[C@@H]3C(=O)N(C(C)(C)C)C(=O)[C@@H]3CC[C@H]12`, the composite z-score in [1] stood at 0.158; in assay [6], 0.0957; in assay [7], 0.0442; with Torsin-1A (Homo sapiens) [8], 0.366; in the assay with Torsin-1A (Homo sapiens) [9] it was 0.987; in [10], 0.435. For the same compound, the z-score is 0.232 (inactive) in assay [2], -0.625 (inactive) in [3], 0.7 (inactive) in assay [4] and 0.871 (inactive) in assay [5].

Take `C[C@H]1CC[C@H]2C(=O)OC(CO)CN2[C@@H]1c1ccc(Br)cc1` (stereo not given in full): the composite z-score in assay [1] is 0.0096; in assay [6], -0.281; in assay [7], -0.253; with Torsin-1A (Homo sapiens) [8], 0.21; with Torsin-1A (Homo sapiens) [9] it was 0.002; in assay [10], 0.661. Further, the z-score in assay [2] was 0.131 (inactive); in [3], -1.21 (inactive); in assay [4], -0.527 (inactive); in assay [5], -1.43 (inactive).

In the case of `CC(=O)O[C@H]1C2=CO[C@H](C)[C@H]3[C@H]4C5=C([C@H](O)[C@H]6O[C@H]6C5=O)[C@H](OC4C)[C@@]23C(=O)[C@@H]2O[C@@H]21` (stereo not given in full), the composite z-score in [1] is 0.25; in [6], -0.458; in assay [7] it was -0.292; with Torsin-1A (Homo sapiens) [8], -0.119; with Torsin-1A (Homo sapiens) [9] it was -0.279; in assay [10] it was 0.604. Moreover, the z-score in [2] is -6.34 (inactive); in [3], 0.298 (inactive); in assay [4], 0.831 (inactive); in assay [5], 16.6 (active).

As to `CCN1C(=O)[C@H]2[C@H]3[C@H](O)[C@H](O)CC(=NO[C@@H](C)c4cn([C@H](CO)Cc5ccccc5)nn4)[C@@H]3CC[C@H]2C1=O`, the composite z-score was 0.283 in assay [1]; -0.138 in assay [6]; 0.0051 in [7]; 0.651 in the assay with Torsin-1A (Homo sapiens) [8]; 0.435 with Torsin-1A (Homo sapiens) [9]; 0.486 in assay [10]. In addition, the z-score in assay [2] is -0.0863 (inactive); in assay [3], 0.451 (inactive); in [4] it was 0.727 (inactive); in [5], 0.511 (inactive).

With `COC(=O)[C@@H]1CC[C@H](C)[C@@H](c2ccc(C)cc2)N1C(=O)c1ccc(C=NO[C@H](C)c2cn([C@@H]3COC[C@H]3O)nn2)cc1`, the composite z-score was 0.177 in [1]; -0.243 in assay [6]; 0.0001 in [7]; 0.28 in the assay with Torsin-1A (Homo sapiens) [8]; 0.603 in the assay with Torsin-1A (Homo sapiens) [9]; 0.749 in assay [10]. Moreover, the z-score is -0.228 (inactive) in assay [2], 0.068 (inactive) in assay [3], 2.34 (inactive) in [4] and -0.377 (inactive) in assay [5].

Turning to `CC(=O)OC[C@H]1OC(ON=CC[C@@H]2C=C[C@H](OC(C)=O)[C@@H](COC(C)=O)O2)[C@H](OC(C)=O)[C@@H](OC(C)=O)[C@@H]1OC(C)=O` (stereo not given in full), the composite z-score in assay [1] is 0.066; in [6] it was 0.559; in assay [7] it was -0.126; with Torsin-1A (Homo sapiens) [8], 0.37; in the assay with Torsin-1A (Homo sapiens) [9], 0.877; in assay [10], -0.499. The z-score in assay [2] is -0.697 (inactive); in assay [3], -0.133 (inactive); in assay [4], 0.327 (inactive); in assay [5] it was 0.915 (inactive).
